# Test results: PubChem BioAssay (NCATS)
# Values without a mark were called inactive. Records with an inconclusive call do not appear. Calls of active or inactive are those of the source. Unless noted, calls follow the shape of the dose curve; as a rule, active = well fitted curve in either direction with a large enough effect (not every such curve was filed as active); inconclusive = small, poorly fitted or top-dose-only effect, or another doubt; inactive = flat fitted curve, though single readings scatter.
# Key:
# [1] = target: Lysosomal acid glucosylceramidase (Homo sapiens) (UniProt P04062); experiment: Glucocerebrosidase-p2 (AID 348; in the data active = potency below about 10 µM; also: potency is read from the fitted curve at half-maximal effect); details: purified GBA, blue fluorogenic substrate, 40 min
# In short: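 Compounds titrated from 0.6 nM upwards against 0.2 nM enzyme in pH 5.9 citric acid/KH2PO4, taurocholate, tween-20; blue fluorogenic substrate 80 uM, 40 min room temperature, stopped and read Ex 365/Em 440 for AC50.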
# [2] = AP1 Signaling Pathway (AID 357); details: ME-180 AP-1-bla reporter, EGF-induced, beta-lactamase ratio, 5 h; at 7.69 µM (top of the series) unless noted; also: % is scaled to controls: 0 for no effect and ±100 for the full control effect
# In short: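 AP-1-bla ME-180 cells with beta-lactamase reporter under AP-1 response element, stimulated with EC50 EGF; compounds titrated, 5 hours at 37 degrees Celsius. CCF4 read at 460/530 nm ratio; positive and negative modulators judged by AC50.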
# [3] = NFAT Signaling Pathway (AID 444); details: Jurkat NFAT-bla M1, carbachol, beta-lactamase ratio, 5 h; at 7.69 µM (top of the series) unless noted;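 also: carbachol stimulus at about its EC50 of 1 µM final; % is scaled to controls: 0 for no effect and ±100 for the full control effect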
# In short: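 Jurkat cells with NFAT-driven β-lactamase reporter and co-expressed M1 receptor, stimulated with carbachol (final 1 uM, ~EC50), compound titration, 5 h at 37 °C. CCF4 loaded 1 h at RT; 460/530 nm ratio gave %activity and AC50.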
# [4] = Stat Signaling Pathway (AID 446); details: ME-180 SIE beta-lactamase reporter, IL-6 stimulated, 5 h; at 7.69 µM (top of the series) unless noted;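 also: ME-180 cervical cancer cells given 40 pM IL-6 alongside compound; SIE-controlled beta-lactamase reporter measured as 460/530 nm FRET emission ratio; % is scaled to controls: 0 for no effect and ±100 for the full control effect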
# In short: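 IL-6/STAT signaling read in ME-180 cells via an SIE beta-lactamase reporter. Stimulus was 40 pM IL-6 (its AC50) for 5 hrs, so both activation and inhibition register.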
# [5] = target: Glucocorticoid receptor (Homo sapiens) (UniProt P04150); experiment: GR-GFP Redistribution (AID 450;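 active = compounds whose dose series gives a full or clear partial fitted curve of increased nuclear translocation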; also: potency is read from the fitted curve at half-maximal effect); details: U2OS GR-GFP nuclear translocation, laser cytometry, 2 h
# [6] = target: Glucocorticoid receptor (Homo sapiens) (UniProt P04150); experiment: GR-EFC Redistribution (AID 451; calls by dose curve; also: potency is read from the fitted curve at half-maximal effect); details: CHO-K1 GR-EFC translocation, beta-gal luminescence, 2 h
# In short: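 CHO-K1 cells expressing nuclear EA and GR-ED fragments of b-gal; compounds titrated up to 46 uM final, 2 h at 37 C. GR nuclear translocation read as complemented b-gal luminescence after 1 h RT detection.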
# [7] = target: Mitogen-activated protein kinase 10 (Mus musculus) (UniProt Q61831); experiment: JNK3 AlphaScreen Assay (AID 530); details: JNK3 lysate, c-Jun phosphorylation; series mostly up to 57.1 µM;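 also: kinase came from lysate of stimulated human HepG2 cells; signal reports phosphorylation of biotinylated GST-cJun 1-79 at Ser73 with 10 µM ATP; % is scaled to controls: 0 for no effect and ±100 for the full control effect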
# In short: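 Pre-activated (IL-1β/TNFα) JNK3 in HepG2 lysates phosphorylates biotin-GST-cJun(1-79), 10 uM ATP; anti-phospho-cJun(Ser73) AlphaScreen read at room temperature, pH 7.6 Tris buffer. Compounds pre-incubated 15 min as titrations.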
# [8] = target: 3',5'-cyclic-AMP phosphodiesterase 4B (Homo sapiens) (UniProt Q07343); experiment: qHTS Assay for Inhibitors of PDE-IV (AID 607; active = well fitted activation curve with a large enough effect in the main read-out, with a control signal flat, not every such curve was filed as active; also: % of control where 0% means no effect); details: HEK293 ACTOne CNG channel cells, membrane potential fluorescence; series mostly up to 22.9 µM
# In short: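 Live HEK293 cells with a modified cyclic nucleotide-gated (CNG) channel report intracellular cAMP via membrane-potential dye fluorescence (ex 535/em 590 nm). Endogenous PDE-IV was targeted. Compounds were tested at up to 22.9 uM final; RO 20-1724 100 uM served as control.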
# [9] = target: Cytochrome P450 2C9 (Homo sapiens) (UniProt P11712); experiment: qHTS Assay for Inhibitors and Substrates of Cytochrome P450 2C9 (AID 883; active = well fitted curve in the direction sought with a large enough effect; an effect the other way counts as inactive or inconclusive; also: potency is read from the fitted curve at half-maximal effect; nearly all actives have a fitted effect of over 60% in size); details: recombinant CYP2C9, luciferin-H luminescence, 60 min; series mostly up to 57.1 µM
# In short: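 Signal: luciferase luminescence reporting luciferin produced by CYP2C9. Conditions: 10nM enzyme, Luciferin-H 100uM at KM, 25mM KPO4, 37C, 60 min NADPH-driven reaction. Reference: 57uM sulphaphenazole as 100% inhibition.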
# [10] = target: Cytochrome P450 3A4 (Homo sapiens) (UniProt P08684); experiment: qHTS Assay for Activators of Cytochrome P450 3A4 (AID 885; active = well fitted curve in the direction sought with a large enough effect; an effect the other way counts as inactive or inconclusive; also: nearly all actives have a fitted effect of over 65% in size); details: recombinant CYP3A4, Luciferin-PPXE luminescence, 60 min; series mostly up to 57.1 µM
# In short: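 Quantitative HTS format: compounds preincubated with 20nM human CYP3A4 and Luciferin-PPXE substrate at KM, reaction started by NADPH regeneration, stopped after 60 min, luciferase luminescence read 20 min later.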
# [11] = target: Cytochrome P450 2D6 (Homo sapiens) (UniProt P10635); experiment: qHTS Assay for Inhibitors and Substrates of Cytochrome P450 2D6 (AID 891; active = well fitted curve in the direction sought with a large enough effect; an effect the other way counts as inactive or inconclusive; also: nearly all actives have a fitted effect of over 60% in size; also: potency is read from the fitted curve at half-maximal effect); details: recombinant CYP2D6, luciferin-ME EGE luminescence; series mostly up to 11.4 µM
# In short: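 Human CYP2D6 (5 nM) with 30 uM Luciferin-ME EGE (at Km) in 100 mM KPO4, compound preincubated 10 min, then NADPH regeneration system for 60 min at room temperature. Luciferin read by luminescence; normalized to 1.43 uM quinidine.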
# [12] = target: Cytochrome P450 2C19 (Homo sapiens) (UniProt P33261); experiment: qHTS Assay for Inhibitors and Substrates of Cytochrome P450 2C19 (AID 899; active = well fitted curve in the direction sought with a large enough effect; an effect the other way counts as inactive or inconclusive; also: nearly all actives have a fitted effect of over 60% in size; also: potency is read from the fitted curve at half-maximal effect); details: recombinant CYP2C19, luciferin-H EGE luminescence; series mostly up to 11.4 µM
# In short: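 Signal comes from luciferase acting on luciferin released by CYP2C19-mediated hydroxylation of Luciferin-H EGE, 10uM (KM). Assay mix: 5nM enzyme, 50mM KPO4; 60 min at 37C with NADPH regeneration. Data normalized against 57uM ketoconazole.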
# [13] = target: Cytochrome P450 1A2 (Homo sapiens) (UniProt P05177); experiment: p450-cyp1a2 (AID 410; calls by dose curve;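 also: -100% = full effect of reference inhibitor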); details: recombinant CYP1A2, luciferin-ME demethylation, luminescence; series mostly up to 11.4 µM
# In short: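 Luminescent readout of luciferin formed from Luciferin-ME by human CYP1A2; data normalized against complete inhibition by 57 uM furafylline. Enzyme 20nM, substrate 100uM at Km, 100mM KPO4 buffer, 60 min reaction at room temperature.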
# [14] = qHTS Assay for Identification of Small Molecule Agonists for Hypoxia Response Element Signaling Pathway (AID 914; active = well fitted activation curve with a large enough effect in the signal ratio, with a control signal flat, not every such curve was filed as active; the % refers to the signal ratio; also: % of control where 0% means no effect); details: ME-180 (cervical carcinoma) HRE-bla reporter, beta-lactamase ratio, CoCl2, 17 h; active compounds read high
# In short: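 Compounds in a titration series were added to ME-180 reporter cells alongside an EC50 level of CoCl2. After 17 hours, beta-lactamase activity was read as the 460nm/530nm emission ratio of CCF4, giving AC50 values.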
# Sequence of Cytochrome P450 1A2 (Homo sapiens) (P05177 whole entry, looked up): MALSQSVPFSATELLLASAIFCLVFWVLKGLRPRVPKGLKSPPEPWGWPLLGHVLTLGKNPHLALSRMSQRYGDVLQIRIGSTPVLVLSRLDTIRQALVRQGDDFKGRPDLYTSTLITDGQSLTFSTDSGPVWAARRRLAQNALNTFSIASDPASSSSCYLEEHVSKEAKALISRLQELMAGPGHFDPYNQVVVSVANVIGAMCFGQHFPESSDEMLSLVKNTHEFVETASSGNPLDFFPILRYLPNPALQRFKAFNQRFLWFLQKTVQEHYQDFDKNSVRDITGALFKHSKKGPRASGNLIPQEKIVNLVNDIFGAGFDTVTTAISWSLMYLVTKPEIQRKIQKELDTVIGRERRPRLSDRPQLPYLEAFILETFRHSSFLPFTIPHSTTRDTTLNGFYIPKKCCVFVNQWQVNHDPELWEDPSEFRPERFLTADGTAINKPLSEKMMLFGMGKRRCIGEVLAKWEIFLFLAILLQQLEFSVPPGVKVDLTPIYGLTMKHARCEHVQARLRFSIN
# Sequence of Glucocorticoid receptor (Homo sapiens) (P04150 whole entry, looked up, the tested form may be a part): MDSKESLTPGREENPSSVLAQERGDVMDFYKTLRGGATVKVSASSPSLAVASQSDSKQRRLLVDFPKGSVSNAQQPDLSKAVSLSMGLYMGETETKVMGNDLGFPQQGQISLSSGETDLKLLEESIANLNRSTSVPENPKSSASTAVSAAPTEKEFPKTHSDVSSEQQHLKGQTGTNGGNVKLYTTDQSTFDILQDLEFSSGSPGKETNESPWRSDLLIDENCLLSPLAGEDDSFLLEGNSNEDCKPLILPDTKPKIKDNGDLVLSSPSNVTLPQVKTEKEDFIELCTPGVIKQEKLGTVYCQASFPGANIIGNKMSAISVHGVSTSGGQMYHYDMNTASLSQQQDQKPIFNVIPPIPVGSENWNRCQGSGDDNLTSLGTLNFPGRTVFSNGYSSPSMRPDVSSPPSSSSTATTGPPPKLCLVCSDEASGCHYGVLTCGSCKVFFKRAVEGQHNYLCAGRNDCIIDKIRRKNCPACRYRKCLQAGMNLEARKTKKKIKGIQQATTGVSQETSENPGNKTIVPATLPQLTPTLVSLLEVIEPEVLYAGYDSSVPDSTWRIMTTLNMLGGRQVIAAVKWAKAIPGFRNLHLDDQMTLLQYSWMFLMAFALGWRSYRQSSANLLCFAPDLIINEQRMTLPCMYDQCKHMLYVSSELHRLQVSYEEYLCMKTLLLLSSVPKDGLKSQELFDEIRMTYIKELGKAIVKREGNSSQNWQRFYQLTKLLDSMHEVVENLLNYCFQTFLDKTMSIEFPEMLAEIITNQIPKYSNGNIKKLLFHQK
# Sequence of Lysosomal acid glucosylceramidase (Homo sapiens) (P04062 whole entry, looked up): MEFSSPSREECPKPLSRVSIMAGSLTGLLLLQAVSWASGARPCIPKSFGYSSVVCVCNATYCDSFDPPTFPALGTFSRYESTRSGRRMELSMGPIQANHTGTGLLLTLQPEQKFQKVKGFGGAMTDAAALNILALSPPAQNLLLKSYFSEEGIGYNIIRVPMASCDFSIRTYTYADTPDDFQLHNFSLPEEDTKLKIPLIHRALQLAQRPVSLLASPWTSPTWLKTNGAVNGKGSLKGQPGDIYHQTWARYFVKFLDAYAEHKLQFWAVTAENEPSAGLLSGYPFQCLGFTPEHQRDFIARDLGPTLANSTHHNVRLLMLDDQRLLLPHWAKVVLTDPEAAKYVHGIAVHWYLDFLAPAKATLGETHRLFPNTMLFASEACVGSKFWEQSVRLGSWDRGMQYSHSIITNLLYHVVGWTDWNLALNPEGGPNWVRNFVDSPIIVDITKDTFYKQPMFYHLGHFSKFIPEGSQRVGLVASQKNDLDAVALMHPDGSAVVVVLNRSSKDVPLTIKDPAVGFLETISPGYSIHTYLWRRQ
# Sequence of 3',5'-cyclic-AMP phosphodiesterase 4B (Homo sapiens) (Q07343 whole entry, looked up): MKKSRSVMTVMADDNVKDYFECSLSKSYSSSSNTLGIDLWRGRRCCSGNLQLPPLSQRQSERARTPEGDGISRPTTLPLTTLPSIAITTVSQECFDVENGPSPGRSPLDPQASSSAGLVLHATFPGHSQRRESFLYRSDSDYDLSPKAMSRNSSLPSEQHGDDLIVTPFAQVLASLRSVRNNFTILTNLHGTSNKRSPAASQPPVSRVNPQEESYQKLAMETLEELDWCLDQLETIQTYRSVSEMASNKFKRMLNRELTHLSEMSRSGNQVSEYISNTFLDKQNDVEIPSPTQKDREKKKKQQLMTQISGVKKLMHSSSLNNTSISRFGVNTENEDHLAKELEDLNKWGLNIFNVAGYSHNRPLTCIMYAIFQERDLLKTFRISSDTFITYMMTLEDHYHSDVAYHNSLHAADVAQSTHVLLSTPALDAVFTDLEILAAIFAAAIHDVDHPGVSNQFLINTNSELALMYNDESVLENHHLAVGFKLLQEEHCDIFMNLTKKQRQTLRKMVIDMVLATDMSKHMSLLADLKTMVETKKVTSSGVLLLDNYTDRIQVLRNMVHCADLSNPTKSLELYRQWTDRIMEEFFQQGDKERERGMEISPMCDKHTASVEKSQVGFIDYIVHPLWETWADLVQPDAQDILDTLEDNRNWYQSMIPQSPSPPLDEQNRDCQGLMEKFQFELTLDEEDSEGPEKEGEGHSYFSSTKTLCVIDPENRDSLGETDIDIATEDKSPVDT
# Sequence of Cytochrome P450 2C19 (Homo sapiens) (P33261 whole entry, looked up): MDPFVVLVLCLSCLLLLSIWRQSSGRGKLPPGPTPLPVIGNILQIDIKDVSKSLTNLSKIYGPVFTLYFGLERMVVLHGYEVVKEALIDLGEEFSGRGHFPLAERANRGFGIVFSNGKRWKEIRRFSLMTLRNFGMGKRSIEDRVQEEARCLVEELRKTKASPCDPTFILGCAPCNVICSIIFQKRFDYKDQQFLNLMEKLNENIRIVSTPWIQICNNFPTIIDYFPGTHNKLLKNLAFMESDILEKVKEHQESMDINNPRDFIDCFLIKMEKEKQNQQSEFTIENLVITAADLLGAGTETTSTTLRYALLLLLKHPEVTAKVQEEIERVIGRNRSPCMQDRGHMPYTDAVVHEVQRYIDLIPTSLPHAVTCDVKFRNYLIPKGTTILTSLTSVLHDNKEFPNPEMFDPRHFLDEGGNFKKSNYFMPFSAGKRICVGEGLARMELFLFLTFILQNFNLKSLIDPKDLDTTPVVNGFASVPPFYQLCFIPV
# Sequence of Cytochrome P450 3A4 (Homo sapiens) (P08684 whole entry, looked up): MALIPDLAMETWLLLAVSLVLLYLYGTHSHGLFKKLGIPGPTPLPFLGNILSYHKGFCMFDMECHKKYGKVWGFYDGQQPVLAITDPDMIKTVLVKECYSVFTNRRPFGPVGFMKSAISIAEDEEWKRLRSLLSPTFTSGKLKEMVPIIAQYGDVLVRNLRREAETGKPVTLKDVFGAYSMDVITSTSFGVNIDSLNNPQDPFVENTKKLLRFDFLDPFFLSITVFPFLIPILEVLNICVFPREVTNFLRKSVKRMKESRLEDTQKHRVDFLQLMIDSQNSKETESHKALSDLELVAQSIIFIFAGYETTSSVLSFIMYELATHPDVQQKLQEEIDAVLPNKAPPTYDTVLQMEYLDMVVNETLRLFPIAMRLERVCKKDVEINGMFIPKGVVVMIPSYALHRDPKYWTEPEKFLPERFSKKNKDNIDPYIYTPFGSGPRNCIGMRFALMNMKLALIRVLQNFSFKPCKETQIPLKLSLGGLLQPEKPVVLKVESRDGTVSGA
# Sequence of Cytochrome P450 2D6 (Homo sapiens) (P10635 whole entry, looked up): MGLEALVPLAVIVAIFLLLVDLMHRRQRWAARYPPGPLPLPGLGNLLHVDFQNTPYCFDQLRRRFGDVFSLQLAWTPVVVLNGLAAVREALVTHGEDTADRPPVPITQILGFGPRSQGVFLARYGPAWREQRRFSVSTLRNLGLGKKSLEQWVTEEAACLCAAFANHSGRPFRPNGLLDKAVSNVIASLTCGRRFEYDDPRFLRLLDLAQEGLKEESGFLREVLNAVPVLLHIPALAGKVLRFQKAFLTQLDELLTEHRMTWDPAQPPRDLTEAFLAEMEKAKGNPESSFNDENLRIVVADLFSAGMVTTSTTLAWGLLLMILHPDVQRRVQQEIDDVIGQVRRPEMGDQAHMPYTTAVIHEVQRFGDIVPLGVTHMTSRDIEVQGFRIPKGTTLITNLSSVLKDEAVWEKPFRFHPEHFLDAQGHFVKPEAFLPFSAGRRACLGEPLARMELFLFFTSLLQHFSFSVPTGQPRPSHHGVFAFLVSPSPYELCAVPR
# Sequence of Cytochrome P450 2C9 (Homo sapiens) (P11712 whole entry, looked up): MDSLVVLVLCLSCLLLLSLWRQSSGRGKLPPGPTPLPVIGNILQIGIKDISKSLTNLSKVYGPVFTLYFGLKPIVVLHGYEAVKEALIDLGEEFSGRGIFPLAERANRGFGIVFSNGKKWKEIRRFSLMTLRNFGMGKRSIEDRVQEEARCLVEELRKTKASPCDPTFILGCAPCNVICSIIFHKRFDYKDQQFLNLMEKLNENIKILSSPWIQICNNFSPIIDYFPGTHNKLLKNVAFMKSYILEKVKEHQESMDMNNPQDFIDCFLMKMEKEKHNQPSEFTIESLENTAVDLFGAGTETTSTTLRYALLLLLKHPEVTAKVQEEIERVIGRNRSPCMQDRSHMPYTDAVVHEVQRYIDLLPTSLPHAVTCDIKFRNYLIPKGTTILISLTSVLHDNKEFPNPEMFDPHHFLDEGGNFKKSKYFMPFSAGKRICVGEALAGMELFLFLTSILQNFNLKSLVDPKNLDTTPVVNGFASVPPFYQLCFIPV
Compound,Potency [1] [µM],"activity change, negative = inhibition [2] [%]","activity change, negative = inhibition [3] [%]","activity, negative = inhibition [4] [%]",Potency [5] [µM],Potency [6] [µM],"activity change, negative = inhibition [7]",outcome [8],Potency [9],"activity change, positive = activation [10]",Potency [11],Potency [12],Potency [13],"activity change, negative = inhibition [13]",activation [14] [%]
C[C@@](Br)(C(=O)O)[C@H](Br)C(=O)O,> 11.4,3.08,17.1,8.31,> 46,> 9.22,1.39% [at 11.4 µM],inactive,–,–,–,–,–,–,–
C[C@H](Br)CN(C[C@H](C)Br)c1ccc2c(c1)Cc1ccccc1-2,> 11.4,-9.29,8.25,-7.03,> 46,> 9.22,-8.45% [at 11.4 µM],inactive,3.16 µM (active),-34.7% [at 11.4 µM],inactive,2.51 µM (active),–,–,–
O=P(O)(O)CCP(=O)(O)O,> 11.4,-10.9,7.15,11.8,> 46,> 9.22,-1.32% [at 11.4 µM],inactive,–,–,–,–,–,–,–
O=C(O)[C@@H](O)[C@@H](O)[C@@H]1[O][Sb][O][C@@H]1CO,> 11.4,4.54,5.74,1.94,> 46,> 9.22,1.63% [at 11.4 µM],inactive,–,–,–,–,–,–,–
CN(C)CCCNc1c2c(nc3ccc(Cl)cc13)CCCC2,> 11.4,-1.02,-26.1,10,> 46,> 9.22,3.7% [at 11.4 µM],inactive,–,–,–,–,–,–,–
c1cncc(CNCCN2CCNCC2)c1,> 11.4,5.14,–,–,> 46,> 9.22,1.33% [at 11.4 µM],inactive,–,–,–,–,inactive,–,–
C[C@H](CC(C#N)(c1ccccc1)c1ccccc1)N1CCCCC1,> 11.4,17,–,–,> 46,> 9.22,1.28% [at 11.4 µM],inactive,–,-53% [at 11.4 µM],2.51 µM (active),–,–,7.1% [at 2.29 µM],4.33
C[C@@]12CC[C@H]3[C@H](CCC4=CC(=O)CC[C@H]43)[C@H]1CC[C@H]2OC1(O)C(=O)c2ccccc2C1=O,> 11.4,1.93,-18.3,-10.1,> 46,> 9.22,-3.36% [at 11.4 µM],inactive,–,–,–,–,–,–,–
O=C(O)[C@H]1[O][Sb][O][C@@H](C(=O)O)C1O (some centres not stated),> 11.4,1.25,8.28,6.32,> 46,> 9.22,-2.33% [at 11.4 µM],inactive,–,–,–,–,–,–,–
C[C@@]12CC[C@H](O)C[C@@H]1CC[C@@H]1[C@@H]2CC[C@@]2(C)[C@@H](C3=CC(=O)OC3)[C@H](O)C[C@]12O,> 11.4,15.5,–,–,> 46,> 9.22,1.8% [at 11.4 µM],inactive,–,–,–,inactive,inactive,–,–
O=C(O)CNC(=O)c1ccc([As](=O)(O)O)cc1,> 11.4,9.68,7.56,12.9,> 46,> 9.22,36.2% [at 11.4 µM],inactive,–,–,–,–,–,–,–
NC1(P(=O)(O)O)CCCCC1,> 11.4,11.8,-8.61,4.3,> 46,> 9.22,5.68% [at 11.4 µM],inactive,–,–,–,–,–,–,–
CSc1ccc2c(c1)c(CCN)c(C)n2Cc1ccccc1Cl,> 11.4,16.6,17.6,-2.31,> 46,> 9.22,-5.61% [at 11.4 µM],inactive,–,–,–,–,–,–,–
O=C(O)C(Oc1nc(=S)[nH]c(=S)[nH]1)(c1ccc(Cl)cc1)c1ccc(Cl)cc1,> 11.4,17,0.65,3.94,> 46,> 9.22,5.45% [at 11.4 µM],inactive,–,–,–,–,–,–,–
